In PubChem BioAssay AID1224921 (Broad Institute, 2016):
About 350 (25%) of roughly 1,400 compounds were called active. About 2% were inconclusive and are not listed. The list is a sample of the results. Measured potencies and affinities stand elsewhere. Unmarked numbers belong to inactive results. How the calls were made is not given here.

Test: C. difficile growth inhibition, confirmation, 4-point retest (AID 1224921);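 further: plate controls were DMSO wells for no effect and levofloxacin 16 µg/mL wells for full effect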
Conditions: Clostridioides difficile clinical isolate growth, OD600, 24 h, hits give low values; at 30 µM unless noted

SMILES | max activity
COc1ccc(S(=O)(=O)Nc2ccc3c(c2)CC(=O)N([C@@H](C)CO)C[C@@H](C)[C@H](CN(C)CC2CCCCC2)O3)cc1 | 25.5%
COc1ccccc1S(=O)(=O)N[C@@H]1C=C[C@H](CC(=O)N2CCCCC2)O[C@@H]1CO | -6.91% [at 0.5 µM]
C[C@H](CO)N1C[C@H](C)[C@@H](CN(C)S(=O)(=O)c2cn(C)cn2)OCCCC[C@H](C)Oc2ccc(NC(=O)Nc3cccc4ccccc34)cc2C1=O | 18.8%
C[C@@H]1CN([C@@H](C)CO)C(=O)c2cccc(NC(=O)Nc3ccc(C(F)(F)F)cc3)c2O[C@H]1CN(C)S(=O)(=O)c1ccc(Cl)cc1 | 49.8%
C[C@@H]1CN([C@H](C)CO)C(=O)c2cccc(NC(=O)Nc3ccc(C(F)(F)F)cc3)c2O[C@H]1CN(C)S(=O)(=O)c1ccc(Cl)cc1 | 33.1%
C[C@H]1CCCCO[C@H](CN(C)S(=O)(=O)c2cn(C)cn2)[C@@H](C)CN([C@@H](C)CO)C(=O)c2cc(NC(=O)CCCN(C)C)ccc2O1 | 5.89% [at 8 µM]
CC(C)NC(=O)Nc1ccc2c(c1)CC(=O)N([C@H](C)CO)C[C@@H](C)[C@@H](CN(C)Cc1ccc(-c3ccccc3)cc1)O2 | 54.7%
C[C@@H]1CN([C@H](C)CO)S(=O)(=O)c2ccc(C3=CCCCC3)cc2O[C@H]1CN(C)Cc1cccnc1 | 53.5%
CC(C)C#Cc1ccc2c(c1)O[C@@H](CN(C)Cc1ccncc1)[C@@H](C)CN([C@H](C)CO)S2(=O)=O | 30.4%
COc1ccc(NC(=O)O[C@H]2[C@H](OC(=O)Nc3ccccc3)[C@H](OC(=O)Nc3ccccc3)[C@@H](OC)O[C@@H]2CO)cc1 | 32.3%
C[C@H](NC(=O)N(C)C[C@@H]1OCc2ccccc2-c2c(n(C)c3ccccc23)C(=O)N([C@H](C)CO)C[C@H]1C)c1ccccc1 | 18.8%
CC(=O)N(C)C[C@H]1Oc2ncc(-c3ccc(C(=O)N(C)C)cc3)cc2C(=O)N([C@H](C)CO)C[C@H]1C | -8.17%
COCC(=O)Nc1ccc2c(c1)C(=O)N(C)C[C@@H](OC)[C@H](C)CN[C@H](C)CO2 | -10.3% [at 1.95 µM]
CO[C@@H]1CN(C)C(=O)c2ccc(NC(=O)Nc3ccc4c(c3)OCO4)cc2OC[C@@H](C)NC[C@@H]1C | 10.6%
COc1ccc(CN(C)C[C@H]2OCCCC[C@@H](C)Oc3ccc(NC(=O)Nc4ccc5c(c4)OCO5)cc3C(=O)N([C@@H](C)CO)C[C@@H]2C)cc1 | 44.6%
C[C@@H]1CN([C@@H](C)CO)C(=O)c2ccccc2-c2ccccc2CO[C@H]1CN(C)S(=O)(=O)c1ccsc1 | 36%
C[C@@H](C(=O)N(C)C[C@H]1OCc2ccccc2-c2ccccc2C(=O)N([C@@H](C)CO)C[C@@H]1C)c1ccccc1 | -9.53% [at 8 µM]
C[C@@H]1CCCCO[C@H](CN(C)S(=O)(=O)c2ccc(Cl)cc2)[C@H](C)CN([C@@H](C)CO)C(=O)c2cc(N(C)C)ccc2O1 | 25.4%

SMILES | max activity
O=C(N[C@H]1C=C[C@@H](CC(=O)N2CCOCC2)O[C@H]1CO)c1cccc(F)c1 | 9.04%
C[C@@H]1CN([C@H](C)CO)C(=O)c2cc(C#C[C@@H](C)O)cnc2O[C@@H]1CN(C)Cc1ccc(-c2ccccc2)cc1 | -9.01% [at 1.95 µM]
C[C@@H]1CCCCO[C@@H](CN(C)CC2CC2)[C@H](C)CN([C@H](C)CO)C(=O)c2cc(NC(=O)Nc3cccc4ccccc34)ccc2O1 | 12.9%
COCC(=O)Nc1ccc2c(c1)C(=O)N(C)C[C@@H](OC)[C@H](C)CN(C(=O)CN1CCOCC1)[C@H](C)CO2 | -15.1% [at 2.1 µM]
C[C@H]1CN([C@@H](C)CO)C(=O)c2cc(NC(=O)CCC(F)(F)F)ccc2O[C@H]1CN(C)Cc1ccc(-c2ccccc2)cc1 | 46.6%
CO[C@H]1CN(C)C(=O)c2cc(NC(=O)Nc3cccc(F)c3)ccc2OC[C@H](C)N(C)C[C@H]1C | -7.19% [at 0.5 µM]
COc1ccc([Si](C)(C)[C@H]2[C@H](CCO)O[C@@]3(C(=O)N(C)c4ccccc43)[C@@H]2C)cc1 | 12.6% [at 8 µM]
CCCC#Cc1ccc2c(c1)O[C@@H](CN(C)Cc1ccncc1)[C@H](C)CN([C@H](C)CO)S2(=O)=O | 15.9%
COc1cccc(S(=O)(=O)Nc2ccc3c(c2)[C@H]2C[C@@H](CC(=O)NC4CCCCC4)O[C@@H](CO)[C@H]2O3)c1 | -11.1% [at 1.95 µM]
O=C(C[C@H]1C[C@H]2c3cc(NC(=O)Nc4ccc(C(F)(F)F)cc4)ccc3O[C@H]2[C@@H](CO)O1)NC1CCCCC1 | -14.7% [at 1.95 µM]
COc1ccc(S(=O)(=O)N(C)C[C@@H]2Oc3ccc(NC(=O)CCCN(C)C)cc3CC(=O)N([C@@H](C)CO)C[C@H]2C)cc1 | -7.02% [at 1.95 µM]
CO[C@H]1CN(C)C(=O)c2cc(NC(=O)Nc3ccc(F)cc3)ccc2OC[C@@H](C)NC[C@@H]1C | -7.9% [at 0.5 µM]
CO[C@@H]1CN(C)C(=O)c2ccc(NC(=O)Nc3ccc4c(c3)OCO4)cc2OC[C@H](C)NC[C@H]1C | -8.6% [at 0.5 µM]
CCC(=O)Nc1ccc2c(c1)C(=O)N(C)C[C@@H](OC)[C@@H](C)CN[C@@H](C)CO2 | 6.81% [at 0.5 µM]
CO[C@@H]1CN(C)C(=O)c2cc(NC(=O)Nc3ccc(F)cc3)ccc2OC[C@H](C)NC[C@H]1C | -13.4% [at 1.95 µM]
CO[C@H]1CN(C)C(=O)c2cc(NC(=O)Nc3ccc(F)cc3)ccc2OC[C@H](C)NC[C@@H]1C | -22.1%
C[C@@H]1CN([C@H](C)CO)C(=O)c2cc(NC(=O)Nc3ccc4c(c3)OCO4)ccc2O[C@H]1CN(C)Cc1ccccc1 | 22.6%
